Data from PubChem BioAssay AID463173 (ICCB-Longwood Screening Facility, Harvard Medical School, 2010).
Among all 52,000 compounds or so, about 4,300 (8.3%) were called active. The list comes from a sample in which actives are over-represented; it also holds similar structures and randomly drawn compounds. A number with no mark means an inactive call. Rule as the data show it: active = survival mostly below about 52% (no sharp cut-off); inactive = mostly above about 56%.

System: DeltatarO mutant
Assay: S. aureus survival, RN4220 and DeltatarO strains – OD600, teichoic acid synthesis inhibitors, primary screen (AID 463173)
Details: S. aureus RN4220 wild type/DeltatarO growth, OD600, 18 h, hits give low values, screened at 18.75 µg/mL (by protocol)

Row | Compound | survival
1 | CCCn1c(NCc2ccc(N(CC)CC)cc2)nc2ccccc21 | 29% (active)
2 | CCCCOc1ccc(Cn2c(=O)oc3ccc(C)cc32)cc1 | 40% (active)
3 | Cn1c(NN)nc2c(c1=O)C1(CCCC1)Cc1ccccc1-2 | 59%
4 | CCCC(O)c1nc2ccccc2n1CCCOc1ccc(Cl)cc1 (stereo unspecified) | 65%
5 | COC(=O)C(C)Oc1ccc(N2C(=O)c3ccccc3C2=O)cc1 (stereo unspecified) | 75%
6 | Cc1cc(C)cc(NC(=O)Cn2c(=O)c3ccccc3n3nncc23)c1 | 83%
7 | COc1cc(NC(=O)NCCn2nnc3cc(S(=O)(=O)N(C)C)ccc32)cc(OC)c1OC | 84%
8 | Cc1ccc(OCCSc2nnc(-c3cccs3)o2)cc1Cl | 45% (active)
9 | CCCCCn1c(=O)[nH]c2cc(C(=O)N3CCN(c4cccc(C(F)(F)F)c4)CC3)ccc2c1=O | 66%
10 | CCOC(=O)CN1CCOCCN(CC(=O)OCC)CCOCC1 | 64%
11 | O=C(O)C1CSC(c2cccs2)N1 (stereo unspecified) | 83%
12 | COc1ccc(/C=C/C(=O)Nc2ccc3nc(N4CCC(C)CC4)cc(C)c3c2)cc1 | 51% (active)
13 | CCOC(=O)c1ccc(NC(=O)C2CCN(S(=O)(=O)Cc3ccccc3)CC2)cc1 | 66%
14 | O=C(NCCc1ccccc1)C1CCN(Cc2cc3ccccc3n2Cc2ccccc2)CC1 | 79%
15 | CS(=O)(=O)c1ccccc1-c1nnc(NC(=O)c2ccc3c(c2)OCCO3)o1 | -4% (active)
16 | CC(=O)N1c2ccc(S(=O)(=O)N3CCCCCC3)cc2CC1C(=O)NCc1cccc(F)c1 (stereo unspecified) | 65%
17 | Cc1c(C(=O)NCCN(C)C)oc2c1-c1nn(Cc3ccccc3Cl)cc1CC2 | 110%
18 | CC(=O)c1c(C)oc2ccc(NS(=O)(=O)c3ccc(C(C)C)cc3)cc12 | 78%
19 | CC(C)c1ccc(OCC(=O)Nc2ccc(S(=O)(=O)Nc3ncccn3)cc2)cc1 | 75%
20 | Clc1cccc(CNc2ncnc3c2nc2n3CCCC2)c1 | 88%
21 | O=S(=O)(c1ccccc1)c1nnn2c1nc(N1CCN(c3ccccc3)CC1)c1cc(Cl)ccc12 | 91%
22 | Cc1ccc(NC(=O)/C(C#N)=C\c2ccc(Cl)cc2Cl)cc1C | 29% (active)
23 | NC(=O)CN(C1CCCCC1)S(=O)(=O)c1ccc(Br)cc1 | 96%

Row | Compound | survival
24 | CC(C)NC(=O)CSc1nc2ccccc2[nH]1 | 60%
25 | CCOC(=O)c1c(C)oc2ncnc(NCCCN3CCN(c4cc(C)ccc4C)CC3)c12 | 101%
26 | COc1cc2c(cc1OC)C(COc1ccccc1OC)N(C(=O)c1ccc(S(=O)(=O)N3CCCC3)cc1)CC2 (stereo unspecified) | 32% (active)
27 | CCOC(=O)c1cccc(NC(=O)c2ccc3c(Cl)c4c(nc3c2)CCC4)c1 | 41% (active)
28 | Cc1noc(-c2ccc(-c3noc(-c4ccccc4)n3)cc2)n1 | -4% (active)
29 | CC(CCc1ccccc1)NC(=O)Cn1ncc2c3ccccc3n(Cc3ccccc3F)c2c1=O (stereo unspecified) | 92%
30 | COc1cccc2sc(NC(=O)CS(=O)(=O)c3ccc(C)cc3)nc12 | 101%
31 | CCc1ccc(-n2nc3ccc(NC(=O)c4cc(Cl)c(OC)c(Cl)c4)cc3n2)cc1 | 83%
32 | COc1cc(NC(=O)c2cc3c(=O)n(Cc4cccs4)ccc3nc2C)cc(OC)c1OC | 0% (active)
33 | Cc1ccc(NC(=O)Nc2cc3c(cc2N2CCCCC2)n(C)c(=O)n3C)cc1Cl | 99%
34 | CC(C)(CC(=O)NCc1ccc(Cl)cc1Cl)CC1=NS(=O)(=O)c2ccccc2N1 | 75%
35 | COc1ccc(CNC(=O)c2cc3c(=O)n(Cc4ccc(OC)cc4)ccc3nc2C)cc1 | 66%
36 | Cn1c(=O)c2c(nc(SCC(=O)Nc3ccccc3F)n2Cc2ccccc2F)n(C)c1=O | 65%
37 | N#Cc1ccc(NC2=NS(=O)(=O)c3ccccc32)cc1 | 68%
38 | Cc1cc(Br)ccc1NC(=O)CCNS(=O)(=O)c1cccc2nonc12 | 43% (active)
39 | Cc1ccc(CN2c3ccccc3-c3nc(SCC(=O)NCCc4ccccc4)ncc3S2(=O)=O)cc1 | 55%
40 | O=S(=O)(Nc1ccc(F)cc1F)c1ccc(Br)s1 | 22% (active)
41 | CCN(CC)S(=O)(=O)c1ccc2c(c1)N(CC(=O)Nc1c(C)cccc1C)C(=O)C1CCCN21 (stereo unspecified) | 89%
42 | COc1ccc(NC(=O)c2cc(C3CC3)nc3c2c(C)nn3-c2ccccc2)c(OC)c1 | 37% (active)
43 | COc1ccc(/C=C(\NC(=O)c2ccccc2)C(=O)NC2CCCCC2)cc1 | 86%
44 | Cc1onc(-c2ccccc2Cl)c1C(=O)Oc1ccccc1F | 76%
45 | Cc1ccn2c(Nc3ccc4c(c3)OCCO4)c(-c3ccc(Cl)s3)nc2c1 | 102%
46 | O=C(c1ccc(F)cc1)n1nc(-c2ccc(Cl)cc2)nc1NCc1ccco1 | 70%

Row | Compound | survival
47 | CCC1/C(=N\O)CC(c2ccco2)NC1c1ccco1 (stereo unspecified) | 84%
48 | O=C(Nc1nnc2n1CCS2)c1ccccc1C(F)(F)F | 93%
49 | O=C(COc1ccc(F)cc1)Nc1cccc(OCc2cc(=O)n3ccccc3n2)c1 | 102%
50 | Cc1ccc2c(c1)-c1nc(-c3ccccc3)cc(-c3ccccc3)c1CO2 | 91%
51 | CCOC(=O)c1ccc(NC(=O)CC2C(=O)N(c3ccc(F)cc3)C(=O)N2Cc2ccc3c(c2)OCO3)cc1 (stereo unspecified) | 116%
52 | Cc1oc(-c2cccc(Cl)c2)nc1Cn1c(SCc2ccc(F)cc2)nc2cccnc21 | 85%
53 | CCc1ccc(CNC(=O)c2ccc3nc(SCc4ccc(F)cc4)n(C)c3c2)cc1 | 94%
54 | COc1ccc(S(=O)(=O)N2CCN(Cc3nc4ccc(C)cc4o3)CC2)cc1OC | 84%
55 | COc1ccc(-c2nn(C)c3sc(C(=O)N4CCN(c5cccc(C)c5C)CC4)cc23)cc1OC | 75%
56 | CCOC(=O)c1ccc(NC(=O)c2oc3c(c2C)-c2nn(Cc4ccccc4Cl)cc2CC3)cc1 | 68%
57 | COc1ccc(NS(=O)(=O)c2c(C)nc3scc(C)n3c2=O)cc1 | 90%
58 | CCOc1cccc(NC(=O)C2CC(=O)N(C)C(=Nc3cccc(OC)c3)S2)c1 (stereo unspecified) | 82%
59 | COc1cccc(NC(=O)Cn2c(=O)n(CCCC(=O)NCc3ccc4c(c3)OCO4)c(=O)c3ccccc32)c1 | 115%
60 | CC(=O)NC1=NN(C(C)=O)C2(S1)C(=O)Nc1ccccc12 (stereo unspecified) | 90%
61 | Cc1nnc2c3ccccc3nc(N3CCN(c4ccccc4)CC3)n12 | 77%
62 | CCOC(=O)c1c(C)[nH]c(C)c1S(=O)(=O)N1CCC(C(=O)NCc2ccc(F)cc2)CC1 | 6% (active)
63 | CSc1nc(Nc2ccc(F)cc2)cc(-c2ccccc2)n1 | -5% (active)
64 | Cc1ccc(Cl)cc1NC(=O)c1ccc2nc(CCc3ccccc3)oc2c1 | 69%
65 | CS(=O)(=O)n1c(=O)sc2ccccc21 | 99%
66 | COc1ccc([N+](=O)[O-])cc1NC(c1nnc(-c2ccccc2)o1)c1ccccc1F (stereo unspecified) | 83%
67 | N#Cc1cccc(NC(=O)C2CCN(c3nc(-c4ccc(Cl)cc4)no3)CC2)c1 | 82%
68 | Cc1nc2ccn(Cc3cccs3)c(=O)c2cc1C(=O)Nc1ccccc1 | 84%
69 | Cc1cc(C)c2oc(C(=O)Nc3ccc(S(=O)(=O)N4CCCCCC4)cc3)cc(=O)c2c1 | 62%

Row | Compound | survival
70 | COc1ccc(NC(=O)c2noc3c2CCCC3)cc1Cl | 83%
71 | COc1ccc(CNC(=O)CCC2N=C3c4ccccc4N=C(SCc4ccc(F)cc4)N3C2=O)cc1 (stereo unspecified) | 83%
72 | Nc1nc(SCC(=O)N(CCO)CCO)nc2sc3c(c12)CCCC3 | 110%
73 | Cc1cccc(-c2cc3nc4c(c(N5CCCC5)n3n2)CCCC4)c1 | 123%
74 | OCc1nc2ccccc2n1Cc1ccccc1Cl | 74%
75 | CC(=O)NC(Cc1cccc(C)c1)C(=O)NC1CCN(c2nc(C)cc(C)c2C#N)CC1 (stereo unspecified) | 97%
76 | Cc1cc2oc(C(=O)Nc3ccc(S(=O)(=O)N4CCCCCC4)cc3)cc(=O)c2cc1C | 42% (active)
77 | Cc1ccc(C(=O)N2CCN(c3ccccc3)CC2)cc1 | 87%
78 | COc1ccccc1N1CCN(C(=O)c2cc3c(=O)oc4ccccc4c3s2)CC1 | 169%
79 | Cc1ccc(N(CC(C)C)S(=O)(=O)c2nnc(NC(=O)c3cccs3)s2)cc1 | 34% (active)
80 | Cc1ccc(-c2cc(-c3coc4ccc(Cl)cc4c3=O)c3c(n2)-c2ccccc2OC3)cc1 | 77%
81 | O=C(CSc1c2c(nc3cc(Cl)ccc13)CCCC2)N1CCN(c2ccccc2F)CC1 | 50%
82 | CCc1ccc(NC(=O)Cn2c(=O)c3cc(Cl)ccc3n3nncc23)cc1 | 80%
83 | O=C(NC1CCCC1)c1ccc(CSc2nc3ccncc3n2Cc2cccc(F)c2)cc1 | 60%
84 | O=C(CSc1nc2ccncc2[nH]1)Nc1ccccc1C(F)(F)F | 87%
85 | CNC(=S)N(Cc1ccco1)Cc1cc2ccc(C)cc2[nH]c1=O | 99%
86 | COc1ccc(CCCc2nnc(SCC(=O)Nc3cccc(F)c3C)o2)cc1 | 39% (active)
87 | COCCNC(=O)Cn1nc(-c2ccc(C)cc2)c2ccccc2c1=O | 39% (active)
88 | O=C(NCCSc1c(-c2ccc(Cl)cc2)[nH]c2ccccc12)c1ccc(S(=O)(=O)N2CCOCC2)cc1 | 68%
89 | COc1ccc(S(=O)(=O)N2CCN(c3ccccc3OC)CC2)cc1-c1noc(C)n1 | 110%
90 | CCCS(=O)(=O)NCCc1sc2nc(-c3ccc(Cl)cc3)nn2c1C | 70%
91 | Cc1ccc(S(=O)(=O)C2(C(=O)Nc3ccc(Cl)c(C(F)(F)F)c3)CC2)cc1 | 26%
